The text below walks through data of PubChem BioAssay.

Each structure is given as a SMILES string. Calls of active or inactive are those of the source.

Test [1] can be described thus: anti-His antibody binders, primary screen, artefact control for SMM control protein annotation, biochemical, small-molecule microarray, 635 nm fluorescence (AID 1128).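 Also: score merges feature fluorescence with signal-to-noise for each printed compound spot.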 As to conditions: anti-His Alexa647 antibody binding, higher = more signal.
The subject of test [2] is Human papillomavirus type 1a E7 protein (residues 1-88). The test is described as follows: HPV1a E7 small-molecule binders, primary screen, biochemical, small-molecule microarray, residues 1-88, 635 nm (AID 1129). As to conditions: small-molecule microarray binding, fluorescence 635 nm; higher = more signal.
Test [3] concerns the target Focal adhesion kinase 1 (Homo sapiens) (UniProt Q05397). The test is described as follows: small-molecule microarray binders of FAK, primary screen, biochemical, 635/667 nm fluorescence, BSA, DTT (AID 1130).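 Also: composite of spot emission at 667 nm and signal to noise over triplicate slides.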 Particulars: PTK2 binding, 635 nm fluorescence, higher = more signal.
For test [4], the system named is Fibrinogen (Alexa647-labelled). The test can be described thus: fibrinogen binders on compound microarrays, profiling panel, artefact control for SMM control-protein annotation, biochemical, small-molecule microarray, 635/667 nm fluorescence (AID 1131).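 Also: z-score merges 667 nm fluorescence with per-spot signal-to-noise over triplicate slides.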 As to conditions: fibrinogen-A647 binding fluorescence, higher = more signal.
Test [5] addresses Follistatin (Homo sapiens) (UniProt P19883). The test can be described thus: follistatin binders on small-molecule microarrays, primary screen, biochemical, small-molecule microarray, 635/667 nm fluorescence (AID 1132). Particulars: FST binding, 635 nm fluorescence, higher = more signal.
The target in test [6] is Fibroblast growth factor 2 (Homo sapiens) (UniProt P09038). The test can be described thus: FGF2 binders on small-molecule microarrays, primary screen, biochemical, small-molecule microarray, 635/667 nm fluorescence (AID 1133). Particulars: small-molecule microarray binding, FGF2, fluorescence 635/667; higher = more signal.
Chain of Fibroblast growth factor 2 (Homo sapiens) (P09038 whole entry, looked up): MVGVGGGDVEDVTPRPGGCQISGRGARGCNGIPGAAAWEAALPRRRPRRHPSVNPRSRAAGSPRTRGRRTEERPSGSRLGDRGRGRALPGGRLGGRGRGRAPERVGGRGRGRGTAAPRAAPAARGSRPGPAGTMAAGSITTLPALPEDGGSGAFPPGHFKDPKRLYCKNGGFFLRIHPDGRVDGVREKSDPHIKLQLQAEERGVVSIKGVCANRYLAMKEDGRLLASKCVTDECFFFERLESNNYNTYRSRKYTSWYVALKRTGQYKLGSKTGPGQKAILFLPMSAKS
The nature of test [7]: mitochondrial membrane potential change in A549 cells, profiling panel, cell-based, JC-1 fluorescence, basal, 24 h, 100 nL (AID 1138).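 Also: A549 lung adenocarcinoma cells under basal conditions with no added stimulus; test concentration not given here.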 Particulars: higher = more signal.
The subject of the next test is Lefty1. The test can be described thus: Lefty1 binders on small-molecule microarrays, primary screen, biochemical, small-molecule microarray, 635/667 nm fluorescence (AID 1139). Particulars: small-molecule microarray binding, fluorescence 635/667; higher = more signal.
Test [8] relates to wheat germ agglutinin (Triticum aestivum), Alexa647-labelled. The test is described as follows: wheat germ agglutinin binders on compound microarrays, profiling panel, artefact control for SMM control-protein annotation, biochemical, small-molecule microarray, 635/667 nm fluorescence (AID 1140).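 Also: score merges 667 nm feature emission with signal to noise over triplicate slides.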 As to conditions: WGA-A647 binding, 635 nm fluorescence, higher = more signal.
Test [9] addresses Luciferin 4-monooxygenase (Photinus pyralis) (UniProt P08659). The test is described as follows: firefly luciferase enzyme inhibitors, primary screen, biochemical, luminescence, purified enzyme, 2006 set (AID 1141).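 Also: cell-free assay with purified firefly luciferase at 100 ng per well in PBS; test concentration not given here.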 Particulars: SteadyGlo luminescence, 30 min, higher = more signal, called active from +8 up or from −8 down.

Chain of Luciferin 4-monooxygenase (Photinus pyralis) (P08659 whole entry, looked up): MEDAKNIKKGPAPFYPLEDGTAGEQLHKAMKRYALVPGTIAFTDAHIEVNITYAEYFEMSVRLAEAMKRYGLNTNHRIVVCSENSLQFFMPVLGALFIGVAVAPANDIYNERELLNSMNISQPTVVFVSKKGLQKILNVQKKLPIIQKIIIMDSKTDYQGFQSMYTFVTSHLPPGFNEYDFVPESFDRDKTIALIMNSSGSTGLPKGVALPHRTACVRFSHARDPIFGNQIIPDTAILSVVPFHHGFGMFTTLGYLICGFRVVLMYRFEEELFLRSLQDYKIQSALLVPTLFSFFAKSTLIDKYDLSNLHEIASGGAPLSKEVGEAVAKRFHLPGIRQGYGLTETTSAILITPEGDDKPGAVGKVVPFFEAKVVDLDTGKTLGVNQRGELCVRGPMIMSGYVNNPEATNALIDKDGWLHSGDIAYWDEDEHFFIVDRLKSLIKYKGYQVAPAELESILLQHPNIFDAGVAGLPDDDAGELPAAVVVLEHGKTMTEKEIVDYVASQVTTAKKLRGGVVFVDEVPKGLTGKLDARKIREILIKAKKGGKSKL
Chain of Follistatin (Homo sapiens) (P19883 whole entry, looked up): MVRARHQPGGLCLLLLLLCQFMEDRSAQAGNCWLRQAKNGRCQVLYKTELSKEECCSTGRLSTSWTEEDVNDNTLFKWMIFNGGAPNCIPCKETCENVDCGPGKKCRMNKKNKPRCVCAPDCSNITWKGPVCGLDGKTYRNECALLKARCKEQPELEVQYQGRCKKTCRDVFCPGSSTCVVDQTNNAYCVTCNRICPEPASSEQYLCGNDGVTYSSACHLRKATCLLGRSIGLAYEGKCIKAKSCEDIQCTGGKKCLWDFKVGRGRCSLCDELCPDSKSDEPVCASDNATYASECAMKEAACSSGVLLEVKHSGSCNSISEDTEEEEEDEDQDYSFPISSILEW
Chain of Focal adhesion kinase 1 (Homo sapiens) (Q05397 whole entry, looked up): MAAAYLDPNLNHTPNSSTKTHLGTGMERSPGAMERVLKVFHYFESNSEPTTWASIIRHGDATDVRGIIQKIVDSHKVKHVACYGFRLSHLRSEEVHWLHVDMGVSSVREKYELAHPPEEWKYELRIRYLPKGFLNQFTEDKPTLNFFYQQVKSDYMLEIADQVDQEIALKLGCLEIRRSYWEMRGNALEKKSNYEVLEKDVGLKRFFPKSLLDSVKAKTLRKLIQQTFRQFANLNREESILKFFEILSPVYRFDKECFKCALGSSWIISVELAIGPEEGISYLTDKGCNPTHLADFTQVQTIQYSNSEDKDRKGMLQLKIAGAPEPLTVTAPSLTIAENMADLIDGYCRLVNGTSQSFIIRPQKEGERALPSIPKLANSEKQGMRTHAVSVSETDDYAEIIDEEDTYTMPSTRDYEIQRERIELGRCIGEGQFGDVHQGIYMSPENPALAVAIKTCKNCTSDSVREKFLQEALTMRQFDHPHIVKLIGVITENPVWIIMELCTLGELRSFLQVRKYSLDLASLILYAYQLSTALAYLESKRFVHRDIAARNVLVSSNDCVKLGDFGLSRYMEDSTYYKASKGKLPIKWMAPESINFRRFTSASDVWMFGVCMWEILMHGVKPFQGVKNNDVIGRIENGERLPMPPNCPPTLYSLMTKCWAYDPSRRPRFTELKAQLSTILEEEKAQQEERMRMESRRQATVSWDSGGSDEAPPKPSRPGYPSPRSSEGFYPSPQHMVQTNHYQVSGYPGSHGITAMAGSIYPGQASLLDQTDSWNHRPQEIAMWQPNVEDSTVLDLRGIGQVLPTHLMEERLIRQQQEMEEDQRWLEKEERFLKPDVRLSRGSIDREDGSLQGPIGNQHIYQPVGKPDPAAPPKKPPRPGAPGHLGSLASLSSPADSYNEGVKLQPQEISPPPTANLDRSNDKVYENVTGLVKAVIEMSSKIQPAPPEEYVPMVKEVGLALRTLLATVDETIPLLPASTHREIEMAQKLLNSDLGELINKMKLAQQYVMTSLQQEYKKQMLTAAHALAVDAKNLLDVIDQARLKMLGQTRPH

On to `C=CCC(OC(C)=O)[C@@H]1[C@@H](N(Cc2ccc(-c3ccccc3)cc2)C(=O)c2cccc3ccccc23)c2cc(OCCCO)ccc2N1C(=O)Cc1ccc(OC)cc1` (stereo not given in full), for which the composite z-score in [1] is 0.118; in test [2], -0.0598; in [3], -0.109; in test [4], 0.698; in test [5] it was 0.921; in test [6], 0.285. Moreover, the composite z-score was 0.0844 in the test with Lefty1 and 0.175 in test [8]. The z-score in test [7] is 0.508; in test [9], 0.706 (inactive).

With `COc1ccc(CCNC(=O)[C@@H]2c3ccccc3C(=O)N(Cc3ccccc3OC)[C@H]2c2ccc(CO)cc2)cc1`, the composite z-score worked out at 1.71 in test [1]; 1.15 in [2]; 0.347 in test [3]; 0.406 in [4]; 0.674 in test [5]; 1.02 in [6]. For the same molecule, the figures for the composite z-score (in the test on Lefty1; in [8]) were 0.0605 and 0.655, respectively. In addition, the z-score in test [7] was 0.84; in test [9], 0.256 (inactive).

As to `C[C@]1(C(=O)O)c2ccccc2C(=O)N(Cc2cc(F)cc(C(F)(F)F)c2)[C@H]1c1ccc(CO)cc1`, the composite z-score in [1] is 0.201; in test [2], 0.349; in test [3], 0.263; in test [4], 0.955; in [5], 0.88; in test [6], 0.299. Also, the composite z-score in the test with Lefty1 worked out at 0.956; in test [8], 0.0471. In addition, the z-score in test [7] is -1.06; in [9], 0.759 (inactive).

Take `CCCC=C(CCC)[C@@H](NC(=O)OCC(C)C)c1ccc(C(=O)OC)cc1`: the composite z-score in test [1] is 0.403; in test [2] it was 0.717; in [3], 1.16; in [4] it was 0.441; in test [5], -0.133; in [6], 0.462. The figures for the composite z-score (with Lefty1; in test [8]) were 0.704 and 0.0477, respectively. Also, the results for the z-score in test [7] and in [9] were 0.744 and 2.34 (inactive), respectively.

On to `Cc1ccc(S[C@]2(C(=O)NC(C)C)CC(=O)N(C3CCCCC3)[C@@H]2c2ccc(CO)cc2I)cc1`, for which the composite z-score in test [1] was 0.362; in test [2], 1.11; in test [3] it was 0.414; in test [4], 0.703; in test [5], 1.21; in [6], 0.396. Moreover, the composite z-score in the test on Lefty1 was determined as 0.964; in [8] it was 0.0189. Moreover, the z-score in test [7] is 1.04; in test [9], 0.571 (inactive).

Consider `C=CCC(OC(C)=O)[C@@H]1[C@@H](N(Cc2ccc(-c3cccc(C(F)(F)F)c3)o2)C(=O)Cc2ccc(F)cc2)c2cc(OCCCO)ccc2N1C(=O)Cc1ccc2ccccc2c1` (stereo not given in full), for which the composite z-score in test [1] was 0.114; in test [2], -1.33; in test [3], -0.216; in test [4] it was -0.193; in [5], 0.112; in [6], -0.599. For the same molecule, the composite z-score with Lefty1 was -0.482; in [8] it was 0.0382. In addition, the results for the z-score in [7] and in [9] were 0.696 and -0.442 (inactive), respectively.

`COC(=O)[C@@]1(Cc2ccc(F)cc2)[C@H]2c3cc(C(=O)N4CCCC4)n(Cc4ccccn4)c3C[C@H]2CN1C(=O)c1ccccc1`: the composite z-score in [1] is 1.58; in test [2] it was 1.25; in test [3], 1.01; in [4], 0.903; in [5], 0.37; in test [6], -0.453. The composite z-score in the test on Lefty1 was -0.2; in [8], -0.128. Moreover, the z-score was -0.0238 in [7] and 1.1 (inactive) in [9].

On to `COC(=O)[C@H](Cc1ccccc1)N1CC2=CCCC=C[C@@H]2[C@H]1[C@H](O)Cc1ccccc1`, for which the composite z-score in test [1] was -0.305; in [2] it was 0.431; in test [3], -0.384; in test [4], 0.515; in test [5] it was 0.87; in [6] it was 0.122. The composite z-score in the test on Lefty1 amounted to 0.273; in [8] it was 0.261. Moreover, the z-score in test [7] is 0.18; in test [9] it was -0.62 (inactive).

Consider `CC1CC/C=C\[C@H]2OC34C=CCN(CCN5CCOCC5)C(=O)[C@H]3N(CCCO)C(=O)[C@@H]4C2C(=O)O1` (stereo not given in full), for which the composite z-score in test [1] is 0.549; in [2], -1.13; in test [3], -0.381; in test [4], -1.22; in [5] it was -0.298; in test [6], -0.311. The composite z-score is -0.265 in the test on Lefty1 and -0.133 in test [8]. Besides, the z-score was -0.296 in test [7] and 0.201 (inactive) in [9].

Turning to `NC(=O)N1C(=O)C2C(C1=O)C1C=C(CCCO)C2C(c2ccc(CN3CCCC3)cc2)N1Cc1sc2ccccc2c1Cl` (stereo not given), the composite z-score was 0.17 in [1]; 0.1 in [2]; 0.39 in test [3]; -0.109 in test [4]; 0.301 in [5]; -0.145 in test [6]. Besides, the composite z-score with Lefty1 was -0.131; in test [8], 0.394. The figures for the z-score in test [7] and in [9] were 0.947 and -0.286 (inactive), respectively.

With `CCCCCC1=C2CNC(Cc3ccccc3)(C(=O)OC)C=C2C(C)C1=O` (stereo not given), the composite z-score was 1.01 in test [1]; 0.515 in test [2]; 0.563 in test [3]; 0.837 in test [4]; -0.216 in test [5]; -0.871 in test [6]. Moreover, the composite z-score in the test with Lefty1 is -0.849; in test [8], 0.0953. For the same molecule, the values for the z-score in test [7] and in [9] were 1.04 and 0.423 (inactive), respectively.

For `COC(=O)c1cccc([C@H]2OC(=CC(=O)OC(C)C)C[C@@H](c3cccc(C(=O)OC)c3)O2)c1`, the composite z-score amounted to 1.51 in test [1]; 1.24 in [2]; 1.09 in test [3]; 1 in test [4]; 1.11 in [5]; 0.748 in test [6]. Further, the figures for the composite z-score (in the test with Lefty1; in test [8]) were 0.679 and 0.961, respectively. Also, the z-score in test [7] was -0.562; in test [9] it was -1.74 (inactive).

Take `CN(C)CCCNC(=O)[C@@]1(C)c2ccccc2C(=O)N(Cc2ccc(OC(F)(F)F)cc2)[C@H]1c1ccc(CO)cc1`: the composite z-score in [1] was 0.117; in test [2] it was 0.365; in [3], 0.37; in test [4], 0.294; in [5] it was 0.948; in [6] it was 0.389. In addition, the composite z-score is -0.425 in the test on Lefty1 and 0.668 in test [8]. For the same molecule, the z-score in test [7] is -0.664; in [9], 0.14 (inactive).

Turning to `COc1cc(C(O)C2C=CC3C(=O)N(c4ccccc4)C(=O)C3N2Nc2ccccc2F)cc(OC)c1OC` (stereo not given), the composite z-score in test [1] was 1.66; in test [2] it was 1.28; in test [3] it was 0.337; in test [4], 1.03; in [5], 0.233; in test [6], -0.171. In addition, the composite z-score with Lefty1 amounted to 0.323; in test [8], 0.792. The z-score in test [7] was -0.374; in [9] it was -0.397 (inactive).
